Shown is part of a subset that was picked to be rich in hits.
ST2 inh: blocks human ST2 binding to IL-33. AlphaLISA ST2-Fc/biotin-IL-33 interaction, 1 h. 2.3% of 78,000 active. Q01638. inhibition, % for hits at 17 µM. AID 1259354; in the data active means inhibition above about 30%
Target sequence (Q01638 whole entry, looked up): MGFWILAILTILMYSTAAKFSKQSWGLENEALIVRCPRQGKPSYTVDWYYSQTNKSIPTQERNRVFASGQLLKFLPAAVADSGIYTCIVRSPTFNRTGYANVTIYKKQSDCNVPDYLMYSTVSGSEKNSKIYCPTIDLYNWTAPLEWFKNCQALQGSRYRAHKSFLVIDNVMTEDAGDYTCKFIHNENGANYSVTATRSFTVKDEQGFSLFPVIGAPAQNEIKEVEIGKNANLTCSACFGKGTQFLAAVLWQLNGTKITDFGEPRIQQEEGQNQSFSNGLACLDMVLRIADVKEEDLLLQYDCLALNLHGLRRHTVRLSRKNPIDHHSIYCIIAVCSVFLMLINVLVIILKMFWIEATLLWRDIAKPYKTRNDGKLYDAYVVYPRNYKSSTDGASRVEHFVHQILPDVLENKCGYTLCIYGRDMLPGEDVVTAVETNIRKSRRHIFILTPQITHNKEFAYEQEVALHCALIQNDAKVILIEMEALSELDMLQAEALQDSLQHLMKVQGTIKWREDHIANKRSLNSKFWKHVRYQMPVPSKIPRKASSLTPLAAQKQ
* marks the source's active call; other numbers are inactive results; ! = a repeat was not active.

How did COc1ccc(NS(=O)(=O)c2ccc(NS(=O)(=O)c3ccc(C)cc3)cc2)cc1 do in these assays?
ST2 inh: inactive

How did CC1=C[C@@H](CNC(=O)c2ccc(C#N)cc2)[C@H](C(C)C)C[C@H]1CC(=O)Nc1ccccn1 do in these assays?
ST2 inh: 81%*

How did Cc1cccc(NC(c2cccc(F)c2)c2ccc3cccnc3c2O)n1 (stereo not given) do in these assays?
ST2 inh: inactive

Results for N#Cc1ccc(Br)cc1/C=C/C(=O)O ?
ST2 inh: 80%*

Results for O=c1oc(-c2cc([N+](=O)[O-])ccc2Cl)nc2ccc(I)cc12 ?
ST2 inh: inactive

How did COc1ccc(-n2nc(C(=O)O)c3ccccc3c2=O)c(OC)c1 do in these assays?
ST2 inh: inactive

Results for Cc1ccc(-c2nc3cc(Cl)ccc3o2)cc1NC(=O)c1ccco1 ?
ST2 inh: inactive

What do the screens show for `Cc1ccnc(NC(c2ccncc2)c2ccc3cccnc3c2O)c1` (stereo not given)?
ST2 inh: inactive

How did COc1ccc2oc(=Nc3ccccc3F)c(C(=O)NC(C)=O)cc2c1 do in these assays?
ST2 inh: inactive

How did COc1cc(NC(=O)/C=C/c2ccccc2)c2ncccc2c1 do in these assays?
ST2 inh: 35%*

What do the screens show for `Cc1ccc(Nc2cc(C)nc(Nc3ccc(NC(=O)C4CCCCC4)cc3)n2)cc1`?
ST2 inh: 30%*

How did COc1ccc(-n2ncc3c(N(C)Cc4ccccc4)ncnc32)cc1 do in these assays?
ST2 inh: inactive

Results for COc1ccc(C2CC(c3ccc(Br)cc3)=NN2S(=O)(=O)c2ccccc2)cc1 (stereo not given) ?
ST2 inh: 34%*

What do the screens show for `CC(=O)C1=NN(c2cccc(Cl)c2)C2C(=O)N(c3ccc(C)cc3)C(=O)C12` (stereo not given)?
ST2 inh: inactive

How did Cc1c(Cl)cccc1-n1ncnc1-c1cccc([N+](=O)[O-])c1 do in these assays?
ST2 inh: 35%*

What do the screens show for `O=C1CC(c2cccs2)CC2=C1C(c1coc3ccccc3c1=O)Nc1ccccc1N2` (stereo not given)?
ST2 inh: inactive

How did COc1ccc(CC2CN(CCC(=O)O)CCO2)cc1 (stereo not given) do in these assays?
ST2 inh: inactive

How did CCOc1ccc(Nc2nc(C)c([N+](=O)[O-])c(Nc3ccccc3)n2)cc1 do in these assays?
ST2 inh: inactive

How did CCC1CCCCN1CCCNC(=O)c1cc2cc3ccc(Cl)cc3nc2o1 (stereo not given) do in these assays?
ST2 inh: inactive

What do the screens show for `CCc1nnc(NC(=O)c2sc3nc4c(cc3c2N)CCCCC4)s1`?
ST2 inh: inactive

What do the screens show for `CC(C)c1cc(N2CCCC3(CC2)CNC(=O)O3)nc(C(F)(F)F)n1` (stereo not given)?
ST2 inh: inactive

What do the screens show for `CCN1CCN(CCCNC(=O)c2cccn2-c2nnc(N3CCCCC3)s2)CC1`?
ST2 inh: inactive

How did N#Cc1ccc(N=c2oc3ccccc3cc2C(=O)Nc2ccccc2)cc1 do in these assays?
ST2 inh: 33%*

How did CCOc1ccc(-n2c(SCC(=O)Nc3ccc(Cl)cc3)nc3c(c2=O)SCC3)cc1 do in these assays?
ST2 inh: inactive

How did N/C(=N/OCC(=O)Nc1cccc([N+](=O)[O-])c1)c1nonc1N do in these assays?
ST2 inh: inactive

Results for Cc1cccc(OCC(=O)Nc2ccc3c(c2)OCO3)c1 ?
ST2 inh: inactive

How did COc1cc(/C=C2\C(=O)N(c3ccc(Cl)c(C(=O)O)c3)N=C2C)cc([N+](=O)[O-])c1O do in these assays?
ST2 inh: 80%*

Results for O=S(=O)(Nc1ccc(I)cc1)c1ccc2c(c1)OCCO2 ?
ST2 inh: inactive

How did CCCc1cc(NCCOC)n2c(nc3ccccc32)c1C#N do in these assays?
ST2 inh: inactive

What do the screens show for `Cc1nonc1OCC(C)(C)Nc1ccc(C(F)(F)F)cc1[N+](=O)[O-]`?
ST2 inh: 36%*

How did CN(C)c1ccc(/C=C2\c3cc([N+](=O)[O-])ccc3-c3c2cc([N+](=O)[O-])cc3[N+](=O)[O-])cc1 do in these assays?
ST2 inh: inactive

How did O=C(Nc1ncccc1Cl)c1cccs1 do in these assays?
ST2 inh: inactive

How did CC1=C(C(=O)Nc2cc(C)ccn2)C(c2ccc(Cl)c([N+](=O)[O-])c2)C2=C(CCCC2=O)N1 (stereo not given) do in these assays?
ST2 inh: inactive

Results for O=C(CSc1nnc2c(n1)[nH]c1ccccc12)NCCc1ccccc1 ?
ST2 inh: inactive

Results for O=C(NCCc1ccc(Cl)cc1)C1C2C=CC3(CN(Cc4ccccc4Cl)C(=O)C13)O2 (stereo not given) ?
ST2 inh: inactive

How did CC(=O)CSc1nc(-c2cccs2)cc(C(F)(F)F)c1C#N do in these assays?
ST2 inh: inactive

How did CCOC(=O)CN(C)C(=O)CC(c1ccccc1)c1ccccc1C (stereo not given) do in these assays?
ST2 inh: inactive

How did Cc1nc2c(ccc3nc(NC(=O)c4cccc(Br)c4)sc32)s1 do in these assays?
ST2 inh: inactive

What do the screens show for `O=C(Nc1nc2ccccc2s1)c1cccc2ccccc12`?
ST2 inh: inactive

How did O=C1CC(NCc2ccccn2)CN1CCCc1ccccc1 (stereo not given) do in these assays?
ST2 inh: 53%*

How did CCNC(=O)CC1SC(=Nc2ccc(OC)cc2)N(C)C1=O (stereo not given) do in these assays?
ST2 inh: inactive

What do the screens show for `Cc1ccc(C(=O)Nc2ccc3c(c2)OCO3)cc1`?
ST2 inh: 30%*!

How did CSc1nc(N)nc(SCc2ccc(Cl)c(Cl)c2)c1C#N do in these assays?
ST2 inh: inactive

What do the screens show for `COc1cccc(Nc2ncnc3[nH]ncc23)c1`?
ST2 inh: inactive

How did c1cc(N2CCOCC2)ncc1-c1noc([C@@H]2CCCN2C2CCOCC2)n1 do in these assays?
ST2 inh: inactive

What do the screens show for `CCOc1ccc(C(=O)Nc2c(C)cc(Br)cc2C)cc1[N+](=O)[O-]`?
ST2 inh: inactive

What do the screens show for `C=CCN(C(=O)CSc1cc(=O)n(C)c2ccccc12)c1ccccc1`?
ST2 inh: inactive

How did CCCCN(C)Cc1c(C)[nH]c2c(C)cccc2c1=O do in these assays?
ST2 inh: inactive

Results for CCOc1cc(-c2nc(C(N)=O)c3c(n2)n(-c2ccc(F)cc2)c(=O)n3C)ccc1OC(C)C ?
ST2 inh: inactive

What do the screens show for `Cc1n[nH]c(C)c1S(=O)(=O)N1CCC(C(=O)NC2CCCCC2C)CC1` (stereo not given)?
ST2 inh: inactive

Results for COc1ccc(Br)cc1CC(=O)O ?
ST2 inh: inactive

Results for Cc1cccc(CN2C(=O)CSc3ccc(C(=O)N4CCC5(CC4)OCCO5)cc32)c1 ?
ST2 inh: inactive

What do the screens show for `Cn1c(SCc2ccccc2)nc2c([nH]c3ccccc32)c1=O`?
ST2 inh: inactive

Results for CN1CCN(C(=O)CC[C@@H]2CNC(=O)[C@@H]3C[C@H](NC(=O)Nc4ccccc4)CN23)CC1 ?
ST2 inh: inactive

Results for CCN(CC)Cc1cnc2c(C(=O)Nc3ccc(-n4cncn4)cc3)cnn2c1 ?
ST2 inh: inactive

What do the screens show for `CCCCNC(=O)CN1C(=O)C(CC)Oc2ccccc21` (stereo not given)?
ST2 inh: inactive

How did COc1cccc(C2CCN2C(=O)Nc2n[nH]c(CCc3ccccc3)n2)c1 (stereo not given) do in these assays?
ST2 inh: inactive
